This is a sample that favours compounds with a hit; in the whole collection about 3% have one here.
Sm TGR block = qHTS Assay for the Inhibitors of Schistosoma Mansoni Peroxiredoxins; purified TGR, DTNB reduction, TNB absorbance 405 nm; hit rate 3% among 360,000; Potency, µM (series often up to 114 µM), inactives show at the highest dose activity change, negative = inhibition, usual class: inhibitors; AID 485364, 2010; active = well fitted inhibition curve with a large enough effect; inconclusive = small, poorly fitted or top-dose-only effect; inactive = no such curve, though single readings can be large or run the other way; note: potency is the fitted concentration of half-maximal effect; % is set by controls: 0 for no effect and ±100 for the full control effect; nearly all actives have a fitted effect of over 60% in size
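TGR 20 nM + NADPH 100 uM (dispensed conc.), cpd preinc 15 min RT; start with NADPH (500 uM addition) then DTNB (15 mM addition). Kinetic TNB absorbance, 405 nm filter. Four-parameter Hill fit across titration.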
SARS PLpro yeast-1 = qHTS of Yeast-based Assay for SARS-CoV PLP | S. cerevisiae expressing SARS-CoV PLpro, growth rescue | Potency, µM (doses to about 32.9 µM), inactives show at the top dose activity, positive = growth rescue, usual class: activators | hit rate 0.19% among 330,000; calls by dose curve; note: potency is the fitted concentration of half-maximal effect; 0% is about no effect; nearly all actives have a fitted effect of over 55% in size
SARS PLpro yeast-2 = qHTS of Yeast-based Assay for SARS-CoV PLP: Hit Validation. shares compounds with SARS PLpro yeast-1. yeast expressing SARS-CoV PLpro, growth phenotype rescue. calls only. hit rate 19% among 1,000; call rule not given here
The depositor's hits bear a star; i = inactive; u = inconclusive; x = no result shown; + = active, no number; ! = not active in a repeat.

SMILES	Sm TGR block	SARS PLpro yeast-1	SARS PLpro yeast-2
O=C(COC(=O)/C=C/c1ccco1)Nc1cc(S(=O)(=O)N2CCOCC2)ccc1Cl	x	-4%	x
CCN1C(=O)[C@H]2[C@@H](c3ccc(-c4ccc(OC)cc4)c(OC)c3)N[C@@](Cc3ccccc3)(C(=O)OC)[C@H]2C1=O	x	12%	x
CCCOC(=O)c1ccc(Cn2nnc3sc4c(c3c2=O)CCC(C)C4)cc1 (centres undefined)	5%	x	x
COc1ccccc1CNC(=O)CSc1ncc2c(n1)-c1cc(Cl)ccc1N(Cc1ccccc1)S2(=O)=O	-3%	x	x
CN(C)CCNC(=S)Nc1cccc(Cl)c1	-27%	u	i
Cc1c(C(=O)NCCc2ccc(Cl)cc2)sc2nc3n(c(=O)c12)CCC3	-16%	u	x
COCCN(Cc1ccc(C)c(Br)c1)S(=O)(=O)c1ccc2[nH]c(=O)ccc2c1	-17%	x	x
C/C(=N\NC(N)=S)C1(C)CCCCC1	2%	18µM*	+
Cc1cccc(N2CCN(C(=O)c3cn(C)c4ccc(S(=O)(=O)N(C)C)cc4c3=O)CC2C)c1 (centres undefined)	5%	x	x
COC(=O)Nc1ccc(S(=O)(=O)Nc2ccc(O)cc2)cc1	8%	u	i
O=C(NS(=O)(=O)N1CCOCC1)C1=C(N2CCCC2)COC1=O	x	3.5µM*	i
COc1ccc(C(NC(=O)c2cccnc2)c2cc(Cl)c3cccnc3c2O)cc1OC (centres undefined)	4%	2.2µM*	i
CC(C)(C)C1CCc2onc(C(=O)Nc3sc4c(c3C(N)=O)CCCC4)c2C1 (centres undefined)	5%	x	x
O=C(CC1C(=O)NCCN1Cc1cccc(Oc2ccccc2)c1)NCC1CCOCC1 (centres undefined)	x	0%	x
Cc1nnc2c3ccccc3c(-c3ccc(O)cc3)nn12	1%	u	i
Cc1cc(C)c(S(=O)(=O)NCc2ccc3c(c2)CCN3C(=O)c2ccccc2)c(C)c1	1%	x	x
CC(C)CCNC(=O)c1ccc(Cn2c(SCC(N)=O)nc3ccccc3c2=O)cc1	2%	x	x
Cc1cccc(C)c1NC(=O)NN(C(=O)c1ccccc1)C(C)(C)C	1%	2.5µM*	i
CCOc1ccc(CNC(=O)CN2C(=O)CSc3c2c(C)nn3-c2ccccc2)cc1	0%	x	x
CC(OC(=O)CNC(=O)c1ccccc1)C(=O)Nc1ccc(S(=O)(=O)N2CCOCC2)cc1 (centres undefined)	3%	u	i
CCOC(=O)c1c(C)[nH]c(C)c1S(=O)(=O)N1CCC(C(=O)Nc2ccc(C)cn2)CC1	33%	x	x
CCOC(=O)c1ccc(-n2c(=O)[nH]c3ccccc3c2=O)cc1	0%	10%	x
COc1cccc(CNC(=O)Cn2c(=O)nc(-c3ccccc3F)c3cc(Cl)ccc32)c1	-4%	x	x
O=C(CSc1nnc(SCc2ccc(Cl)cc2)s1)N/N=C/c1ccc(C(=O)O)cc1	-11%	-1%	x
Cc1cccc(OCCSc2nc3ccc(NC(=O)COc4ccccc4F)cc3s2)c1	-2%	x	x
SMILES	Sm TGR block	SARS PLpro yeast-1	SARS PLpro yeast-2
COC(=O)c1sc(NC(=O)c2cc3nc(-c4ccc(Br)cc4)cc(C(F)(F)F)n3n2)c(C(=O)OC)c1C	7%	x	x
Oc1c(CN2CCOCC2)cc(COCc2ccccc2)c2cccnc12	45µM*	x	+
O=C/C=C/c1coc2ccc3ccccc3c2c1=O	0%	-1%	x
COc1cccc(OCc2cc(C(=O)N3CCC(c4ccncc4)CC3)no2)c1	-3%	-9%	x
O=C(Cn1nc(Cl)nc1Cl)c1ccc2c(c1)OCCO2	20µM*	11µM*	u
CC1CCN(c2ccc(-c3nc(C(C)C)no3)cc2[N+](=O)[O-])CC1	-14%	x	x
C/C(=N\NC(=O)CCCNc1ccc(C)cc1)c1ccccn1	-19%	u	+
COc1ccc(CNC(=O)c2ccc(-c3nc(CSc4ccccc4)c(C)o3)cc2)cc1	-9%	x	x
O=S(=O)(NCc1nc2cccnc2n1Cc1ccc(F)cc1)c1ccc2c(c1)CCCC2	-1%	x	x
COc1ccc(OC)c(Nc2nc(N)nc(CSc3nnc(N)s3)n2)c1	8%	6%	x
O=C(Nc1cc(C(F)(F)F)ccc1Cl)c1cnn(-c2ccccc2)c1-n1cccc1	-2%	x	x
N#Cc1ccc(CSc2nnc(-c3ccccc3)n2Cc2ccco2)cc1	-1%	-1%	x
COc1ccccc1CNC(=O)c1ccc(CS(=O)(=O)c2ccccc2OC)o1	u	-3%	x
CCC(=O)Nc1cccc(NC(=S)NC(=O)c2ccccc2Cl)c1	u	-1%	x
Cc1ccc2cccnc2c1N	2%	u	i
COc1ccc(CNC(=O)CCc2c(C)nc3c4cccnc4nn3c2C)cc1	3%	x	x
CCOC(=O)N1CCN(S(=O)(=O)c2ccc(C(=O)NNc3nc4ccc(Cl)cc4s3)cc2)CC1	-5%	10µM*	+
CCOc1ccccc1CNC(=O)CCn1ccc2cc(S(=O)(=O)N3CCC(C)CC3)ccc21	2%	x	x
Cc1cc(/C=N/n2c(COc3ccccc3)nc3ccccc3c2=O)c(O)c([N+](=O)[O-])c1	-5%	2.5µM*	+
COC(=O)c1c(NS(=O)(=O)c2ccc(C)cc2)sc2c1CCC(C)C2 (centres undefined)	-28%	u	+
CC(C)CC(=O)N1CCN(c2ccc([N+](=O)[O-])cc2Cl)CC1	4%	-35%	x
CC(C)N(CC#CC(O)(c1ccccc1)c1ccccc1)CCO	-31%	6%	x
CCN(Cc1ccncc1)Cc1ccc(Br)cc1	-1%	0%	x
O=C(NC(=S)Nc1ccc(N2CCOCC2)cc1)c1ccc(Cl)cc1	-1%	-27%	x
O=C(Nc1ccccc1C(F)(F)F)N1CCC2(CC1)Oc1ccccc1C(=O)N2Cc1ccccc1F	-1%	x	x
SMILES	Sm TGR block	SARS PLpro yeast-1	SARS PLpro yeast-2
COc1ccc(Cn2c(=O)c3oc4ccccc4c3n(CC(=O)Nc3cc(C)cc(C)c3)c2=O)cc1	-10%	x	x
C/C(=N\NC(=O)c1ccc(CSc2nncn2C)cc1)c1ccc2ccccc2c1	9%	u	i
CCC(CC)C(=O)NCc1nc2cccnc2n1Cc1ccc(F)cc1	12%	x	x
Cc1cccc(-c2ccc3ncnc(NCc4cccs4)c3c2)c1	-2%	6.3µM*!	i
COc1cccc(-c2ccc3ncnc(NCc4cc(C)cs4)c3c2)c1	-3%	6.3µM*!	i
COc1ccc(C2=C(C)C(=O)N(Cc3ccc(C(=O)NCc4cccc(C)c4)cc3)S2(=O)=O)cc1	-7%	x	x
CCOC(=O)c1c(NC(=O)CCCOc2ccc(C(C)(C)C)cc2)sc2c1CCCC2	-6%	x	x
COc1ccccc1CNC(=O)c1oc2c(c1C)-c1nn(Cc3ccc(Cl)cc3)cc1CC2	-1%	x	x
CCOc1ccc(NC2=C(Cl)C(=O)N(C3CCCCC3)C2=O)cc1	7%	-7%	x
COCCNC(=O)c1ccc(CS(=O)(=O)c2ccc(C)cc2)o1	35µM*	u	i
O=C(c1ccc2c(c1)N(Cc1ccc(F)cc1)C(=O)c1ccccc1S2(=O)=O)N1CCCCCC1	-13%	x	x
CCn1ncc(/C=C/C(=O)Nc2c(C)nn(CC)c2C)c1C	4%	4%	x
COc1ccc(OC)c(N2C(=O)c3cccnc3C2=O)c1	-1%	5%	x
CCCNC(=O)c1c(N)n(-c2cc(OC)cc(OC)c2)c2nc3ccccc3nc12	-19%	1%	x
CN(C)Cc1cc(C(C)(C)c2cc(CN(C)C)c(O)c(CN(C)C)c2)cc(CN(C)C)c1O	2%	13µM*	i
Oc1c(C(c2ccc(Cl)cc2)N2CCCC2)cc(Cl)c2cccnc12 (centres undefined)	3.2µM*	x	i
CC1=C(C(=O)Nc2cc(C)cc(C)c2)C2(CCCCC2)OC1=O	-5%	x	x
O=C(CCn1c(=O)oc2ccccc21)N1CCCCCC1	-12%	4%	x
CCCCC(=O)NC(c1ccco1)c1cc(Cl)c2cccnc2c1O (centres undefined)	0%	1%	x

From PubChem BioAssay
